Experimental data taken from PubChem BioAssay (Tox21).
Several values for one entry are separate records, joined by “and”; a condition that tells them apart may be missing. Equal values may be shown once. Results filed as inconclusive are left out. More than one record can exist for a structure, and the calls need not agree. Activity calls are given as the source filed them. Unless noted, the call rests on the fitted dose curve; in most records, active means well fitted curve in the direction sought with a large enough effect in the repeat runs; inconclusive means weak or mixed curves; inactive means no such curve, though single readings can be large; an effect the other way counts as inactive or inconclusive.

Legend:
[1] = qHTS assay to identify small molecule agonists of the estrogen receptor alpha (ER-alpha) signaling pathway in the presence of an antagonist - cell viability counter screen (AID 1259386); further: series mostly up to about 92 µM; nearly all actives have a fitted effect of over 30% in size
In short: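 Compounds tested at 15 concentrations for 22 h at 37C alongside 10.0nM (final) ICI-182,780 antagonist, in VM7Luc4E2 cells grown in phenol red-free, charcoal-stripped medium. Viability read by CellTiter-Fluor fluorescence after 1 h reagent incubation.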

[2] = biological target: Progesterone receptor (Homo sapiens) (UniProt P06401); assay: qHTS assay to identify small molecule agonists of the progesterone receptor (PR) signaling pathway (AID 1346784; calls by dose curve; further: nearly all actives have a fitted effect of over 30% in size)
In short: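 Seed PR-UAS-bla HEK 293T cells (2% charcoal-stripped FBS), incubate 6 hr at 37C; add compounds in DMSO, 16 hr at 37C; add LiveBLAzer B/G substrate, 2 hr RT; read fluorescence intensity.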

[3] = biological target: Progesterone receptor (Homo sapiens) (UniProt P06401); assay: qHTS assay to identify small molecule antagonists of the progesterone receptor (PR) signaling pathway (AID 1346795; active means well fitted inhibition curve with a large enough effect in the signal ratio in the repeat runs, not every such curve was filed as active; the % refers to the signal ratio)
In short: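 Screening used a GripTite HEK293T line with PR-responsive UAS-beta-lactamase. Cells were challenged with compound in the presence of 1 nM R5020 final for 16 hr at 37C; B/G FRET substrate, 2 hr room temperature, fluorescence.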

[4] = qHTS assay to identify small molecule antagonists of the progesterone receptor (PR) signaling pathway - cell viability counter screen (AID 1346798); further: series mostly up to about 92 µM; nearly all actives have a fitted effect of over 50% in size
In short: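 Measures cytotoxicity in parallel with the PR antagonist reporter read: HEK293T PR-UAS-bla cells get compound and R5020 for 16 hr, and remaining viable cells are quantified by CellTiter-Glo luminescence.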

[5] = qHTS assay to identify small molecule antagonists of the TGF-beta/Smad signaling pathway - cell viability counter screen (AID 1346824); further: nearly all actives have a fitted effect of over 50% in size
In short: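 SBE-bla HEK 293T cells, incubated overnight, then compound plus 0.25 ng/mL TGF-beta1 (stock added) for 5 hr at 37 C. Viability was read in the same wells by CellTiter-Glo luminescence after 30 min at room temperature.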

[6] = qHTS assay to identify small molecule agonists of the TGF-beta/Smad signaling pathway - cell viability counter screen (AID 1346829); further: top concentration of the series differs between compounds; nearly all actives have a fitted effect of over 45% in size
In short: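 In parallel with the Smad reporter read, viability of HEK 293T cells stably carrying SBE-bla is quantified by ATP luminescence following 5 hr compound treatment.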

[7] = qHTS assay to identify small molecule agonists of the TGF-beta/Smad signaling pathway (AID 1346859; active means well fitted activation curve with a large enough effect in the signal ratio in the repeat runs, not every such curve was filed as active; the % refers to the signal ratio; further: series mostly up to about 77 µM)
In short: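 Beta-lactamase reporter activity downstream of Smad binding elements was measured in stably transfected HEK 293T cells; compounds were incubated for 5 hr, substrate for 2 hr at room temperature.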

[8] = biological target: Thyrotropin-releasing hormone receptor (Homo sapiens) (UniProt P34981); assay: qHTS assay to identify small molecule antagonists of the thyrotropin-releasing hormone receptor (TRHR) signaling pathway (AID 1346877; active means well fitted inhibition curve with a large enough effect in the repeat runs, not every such curve was filed as active; further: series mostly up to about 51 µM)
In short: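 Antagonist mode: after a 5 min room-temperature compound exposure, cells were stimulated with 1 nM (final) TRH. Dye-loaded TRHR-HEK293 cells were used, and calcium-dependent fluorescence was followed for 3 min, with 15-point titrations run in triplicate.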

[9] = biological target: Thyrotropin-releasing hormone receptor (Homo sapiens) (UniProt P34981); assay: qHTS assay to identify small molecule agonists of the thyrotropin-releasing hormone receptor (TRHR) signaling pathway (AID 1346891; calls by dose curve;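 further: HEK293 cells expressing TRHR with calcium dye readout; series mostly up to about 58 µM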)
In short: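 Overnight-plated (18 h, 37 °C, 5% CO2) TRHR-Hek293 cells; 2 h calcium dye at 37 °C; compound in DMSO; 3-min kinetic fluorescence read.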

[10] = Human pregnane X receptor (PXR) small molecule agonists, qHTS cell viability counter screen (AID 1346977); further: nearly all actives have a fitted effect of over 50% in size
In short: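 After a 5hr pre-incubation, PXR-Luc HepG2 cells received compounds plus positive control in DMSO and were kept 24hr at 37C. Cell viability was quantified by fluorescence from CellTiter-Fluor added for the final hour.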

[11] = Caspase-3/7 induction in HepG2 cells by small molecules, qHTS assay (AID 1346978); further: nearly all actives have a fitted effect of over 15% in size
In short: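 Wild-type HepG2 cells, 2,000/well, settled 5 hr at 37 C and 5% CO2, then compound-treated for 17 hr; caspase-3/7 activity read by luminescent Caspase-Glo 3/7 after 30 min at room temperature.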

[12] = Caspase-3/7 induction in CHO-K1 cells by small molecules, qHTS cell viability counter screen (AID 1346979); further: nearly all actives have a fitted effect of over 35% in size
In short: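 Multiplexed with Caspase-Glo 3/7 in CHO-K1 cells, this counter screen added CellTiter-Fluor after 16hr of compound exposure and recorded fluorescence 1hr later.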

[13] = Caspase-3/7 induction in CHO-K1 cells by small molecules, qHTS assay (AID 1346980); further: nearly all actives have a fitted effect of over 15% in size
In short: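 Wild-type CHO-K1 cells exposed to compounds for 17hr at 37 C, 5% CO2. Caspase-3/7 activity then measured by Caspase-Glo 3/7 luminescence after 30min at room temperature.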

[14] = Caspase-3/7 induction in HepG2 cells by small molecules, qHTS cell viability counter screen (AID 1346981); further: series mostly up to about 92 µM; nearly all actives have a fitted effect of over 30% in size
In short: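 CellTiter-Fluor fluorescence measured viability in the same wells used for Caspase-Glo 3/7. HepG2 (wild type) at 2,000 cells/well were pre-incubated 5 hr, dosed, and given reagent at 16 hr, with 1 hr further at 37C.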

[15] = biological target: Nuclear receptor subfamily 1 group I member 2 (Homo sapiens) (UniProt O75469); assay: Human pregnane X receptor (PXR) small molecule agonists, qHTS assay (AID 1346982); further: nearly all actives have a fitted effect of over 35% in size; further: potency means the concentration at half of the fitted maximal effect
In short: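 Agonist mode: luminescence from ONE-Glo after 24 h compound exposure at 37C in HepG2 cells carrying hPXR-responsive CYP3A4 luciferase, plated in charcoal-stripped serum medium 5 h beforehand.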

[16] = biological target: Acetylcholinesterase (Homo sapiens) (UniProt P22303); assay: Acetylcholinesterase (AChE) small molecule antagonists: colormetric cell-based qHTS assay (AID 1347395; calls by dose curve; further: nearly all actives have a fitted effect of over 30% in size)
In short: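 In this cell-based qHTS, attached SH-SY5Y cells were treated with test chemicals for 30 min, after which acetylthiocholine hydrolysis was followed by DTNB colour development over 90 min at 37 C.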

[17] = qHTS assay to identify small molecule agonists of the progesterone receptor (PR) signaling pathway - cell viability counter screen (AID 1346799; calls by dose curve; further: nearly all actives have a fitted effect of over 45% in size)
In short: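 Using the same plates as the PR reporter screen, HEK293T PR-UAS-bla cells received compounds for 16 hr at 37C and were then lysed with CellTiter-Glo; luminescence was read 30 min later at room temperature.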

[18] = biological target: Nuclear receptor subfamily 1 group I member 2 (Rattus norvegicus) (UniProt Q9R1A7); assay: Rat pregnane X receptor (rPXR) activation by small molecules, qHTS assay (AID 1346983); settings: rPXR luciferase reporter cells, One-Glo luminescence, 24 h; max activation: stronger effect = higher value; further: nearly all actives have a fitted effect of over 20% in size
In short: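 Cell-based rPXR activation assay: rPXR cells, 2,000 per well, rested 5hr at 37 C, then exposed to compounds in DMSO for 24 hr at 37 C. Luciferase activity read by One-Glo luminescence after 30 min at room temperature.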

[19] = biological target: Nuclear receptor subfamily 1 group I member 2 (Homo sapiens) (UniProt O75469); assay: CYP3A4 induction through human pregnane X receptor (PXR) by small molecules, qHTS assay (AID 1346984); further: nearly all actives have a fitted effect of over 40% in size
In short: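 Read-out is luminescence after One-Glo addition, following a 3 hr, 37C incubation with Luciferin-IPA CYP3A4 substrate (3uM final). Before that, compounds were on DPX-2 cells (HepG2 co-transfected with PXR element plus CYP3A4-promoter luciferase) for 24 hr at 37C.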

[20] = biological target: Nuclear receptor subfamily 1 group I member 2 (Homo sapiens) (UniProt O75469); assay: Human pregnane X receptor (PXR) activation by small molecules, qHTS assay (AID 1346985); further: nearly all actives have a fitted effect of over 40% in size
In short: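 DPX-2 cells (HepG2 co-transfected with a PXR response element and a CYP3A4-promoter luciferase construct) were seeded at 2,000 per well, rested 5 hr at 37C, then exposed to DMSO-dissolved compounds for 24 hr. Activation was read as luciferase luminescence.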
On the % scale 0 is the no-effect control and ±100 the full control effect.

Progesterone receptor (Homo sapiens), sequence (P06401 whole entry, looked up): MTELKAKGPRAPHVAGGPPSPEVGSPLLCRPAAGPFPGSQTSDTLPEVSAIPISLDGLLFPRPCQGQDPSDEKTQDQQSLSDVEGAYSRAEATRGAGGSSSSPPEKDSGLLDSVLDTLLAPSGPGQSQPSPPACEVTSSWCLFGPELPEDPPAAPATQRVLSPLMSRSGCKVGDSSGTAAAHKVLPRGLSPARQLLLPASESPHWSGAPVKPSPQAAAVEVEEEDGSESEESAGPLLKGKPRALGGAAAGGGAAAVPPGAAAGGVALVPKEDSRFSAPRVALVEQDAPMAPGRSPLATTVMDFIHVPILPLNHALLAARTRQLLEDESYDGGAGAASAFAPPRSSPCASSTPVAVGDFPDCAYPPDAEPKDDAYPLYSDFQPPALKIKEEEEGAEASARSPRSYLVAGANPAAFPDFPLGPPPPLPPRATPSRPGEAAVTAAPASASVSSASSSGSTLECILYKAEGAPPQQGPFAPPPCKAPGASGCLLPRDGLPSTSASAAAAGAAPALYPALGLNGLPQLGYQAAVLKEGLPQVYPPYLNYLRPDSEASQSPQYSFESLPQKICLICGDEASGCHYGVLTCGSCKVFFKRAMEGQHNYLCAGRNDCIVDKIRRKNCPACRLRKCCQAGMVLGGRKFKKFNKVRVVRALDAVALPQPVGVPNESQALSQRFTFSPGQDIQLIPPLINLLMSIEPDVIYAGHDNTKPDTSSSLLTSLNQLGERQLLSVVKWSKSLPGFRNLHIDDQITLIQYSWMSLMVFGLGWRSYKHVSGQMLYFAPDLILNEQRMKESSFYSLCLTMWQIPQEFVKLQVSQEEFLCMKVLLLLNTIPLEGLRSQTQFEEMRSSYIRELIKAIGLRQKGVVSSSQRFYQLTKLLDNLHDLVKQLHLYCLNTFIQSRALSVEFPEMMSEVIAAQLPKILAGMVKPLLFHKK
Nuclear receptor subfamily 1 group I member 2 (Homo sapiens), sequence (O75469 whole entry, looked up): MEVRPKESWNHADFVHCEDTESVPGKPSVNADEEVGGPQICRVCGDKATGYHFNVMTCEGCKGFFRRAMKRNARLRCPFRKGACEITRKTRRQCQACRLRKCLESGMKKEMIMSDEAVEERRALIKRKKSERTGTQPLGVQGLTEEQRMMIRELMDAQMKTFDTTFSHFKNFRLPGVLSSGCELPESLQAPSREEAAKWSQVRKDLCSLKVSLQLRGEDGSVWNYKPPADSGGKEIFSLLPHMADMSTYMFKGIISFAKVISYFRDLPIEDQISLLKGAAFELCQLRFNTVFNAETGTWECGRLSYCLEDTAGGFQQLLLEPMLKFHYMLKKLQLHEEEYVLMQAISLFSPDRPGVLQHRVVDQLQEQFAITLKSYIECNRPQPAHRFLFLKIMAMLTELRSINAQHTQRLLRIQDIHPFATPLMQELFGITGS
Thyrotropin-releasing hormone receptor (Homo sapiens), sequence (P34981 whole entry, looked up): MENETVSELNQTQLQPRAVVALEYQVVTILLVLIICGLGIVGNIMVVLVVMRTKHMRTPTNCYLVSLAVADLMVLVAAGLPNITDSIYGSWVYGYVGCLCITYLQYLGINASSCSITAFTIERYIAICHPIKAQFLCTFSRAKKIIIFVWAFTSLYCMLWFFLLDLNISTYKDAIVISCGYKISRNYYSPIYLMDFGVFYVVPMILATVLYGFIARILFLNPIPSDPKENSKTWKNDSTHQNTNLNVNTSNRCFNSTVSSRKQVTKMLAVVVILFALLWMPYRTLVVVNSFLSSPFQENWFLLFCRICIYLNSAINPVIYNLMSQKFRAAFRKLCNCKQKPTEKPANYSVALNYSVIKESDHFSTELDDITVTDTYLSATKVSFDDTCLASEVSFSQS
Acetylcholinesterase (Homo sapiens), sequence (P22303 whole entry, looked up): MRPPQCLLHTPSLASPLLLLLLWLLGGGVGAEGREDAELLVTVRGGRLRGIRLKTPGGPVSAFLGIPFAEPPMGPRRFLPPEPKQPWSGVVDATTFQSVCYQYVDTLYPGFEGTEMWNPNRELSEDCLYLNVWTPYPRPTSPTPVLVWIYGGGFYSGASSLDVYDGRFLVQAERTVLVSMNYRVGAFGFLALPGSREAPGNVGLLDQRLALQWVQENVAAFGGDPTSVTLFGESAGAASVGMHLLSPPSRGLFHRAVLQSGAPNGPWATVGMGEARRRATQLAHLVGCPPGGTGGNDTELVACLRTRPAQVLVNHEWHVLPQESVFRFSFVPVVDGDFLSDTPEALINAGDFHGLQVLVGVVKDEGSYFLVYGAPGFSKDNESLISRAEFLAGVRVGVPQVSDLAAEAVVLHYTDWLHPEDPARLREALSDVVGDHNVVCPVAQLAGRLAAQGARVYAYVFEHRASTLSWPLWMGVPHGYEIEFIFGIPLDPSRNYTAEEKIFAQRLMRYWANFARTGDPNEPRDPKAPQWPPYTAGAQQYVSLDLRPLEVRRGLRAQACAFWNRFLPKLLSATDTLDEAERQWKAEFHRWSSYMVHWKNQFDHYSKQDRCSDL
Nuclear receptor subfamily 1 group I member 2 (Rattus norvegicus), sequence (Q9R1A7 whole entry, looked up): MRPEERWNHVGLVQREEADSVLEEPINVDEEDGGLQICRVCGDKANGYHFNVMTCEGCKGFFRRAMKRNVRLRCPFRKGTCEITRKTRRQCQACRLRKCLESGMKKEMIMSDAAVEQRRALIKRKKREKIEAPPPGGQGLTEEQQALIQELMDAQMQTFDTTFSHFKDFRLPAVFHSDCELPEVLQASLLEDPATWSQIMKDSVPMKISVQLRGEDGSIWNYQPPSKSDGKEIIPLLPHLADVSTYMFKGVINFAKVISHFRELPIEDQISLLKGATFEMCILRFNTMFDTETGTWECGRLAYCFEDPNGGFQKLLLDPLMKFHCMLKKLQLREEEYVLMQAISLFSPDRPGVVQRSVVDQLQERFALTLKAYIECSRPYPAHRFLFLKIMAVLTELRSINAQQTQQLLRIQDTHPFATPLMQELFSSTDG

Sc1ccccc1
inactive: Potency [1] | Potency [2] | Potency [3] | Potency [4] | Potency [5] | Potency [6] | outcome [7] | outcome [8] | outcome [9] | Potency [10] | outcome [11] | Potency [12] | outcome [13] | Potency [14] | Potency [15] | Potency [16]

CC(=O)C1CCOC1=O (stereo unspecified)
inactive: Potency [1] | Potency [2] | Potency [3] | Potency [4] | Potency [5] | Potency [6] | outcome [7] | Potency [10] | outcome [11] | Potency [12] | outcome [13] | Potency [14] | Potency [15] | Potency [16]

CN(C)C(=O)C(c1ccccc1)c1ccccc1
inactive: Potency [1] | Potency [2] | Potency [3] | Potency [4] | Potency [5] | Potency [6] | outcome [7] | outcome [8] | outcome [9] | Potency [10] | outcome [11] | Potency [12] | outcome [13] | Potency [14] | Potency [16]
inactive and 19.3 µM (active): Potency [15]

COC(=O)Nc1cccc(OC(=O)Nc2cccc(C)c2)c1
inactive: Potency [1] | Potency [2] | Potency [3] | Potency [4] | Potency [5] | Potency [6] | outcome [7] | Potency [10] | outcome [11] | Potency [12] | outcome [13] | Potency [14] | Potency [16]
active: Potency [15] 10.9 µM

C[C@H]1C(=O)O[C@@H]2CCN3CC=C(COC(=O)[C@](C)(O)[C@]1(C)O)[C@H]23
inactive: Potency [1] | Potency [4] | outcome [17] | Potency [5] | Potency [6] | outcome [7] | outcome [8] | outcome [9] | Potency [10] | outcome [11] | Potency [12] | outcome [13] | Potency [14] | Potency [15] | max activation [18] -2.06% | Potency [19] | Potency [20] | Potency [16]

C/C=C/c1ccc2c(c1)OCO2
inactive: Potency [1] | Potency [2] | Potency [3] | Potency [4] | Potency [5] | Potency [6] | outcome [7] | Potency [10] | outcome [11] | Potency [12] | outcome [13] | Potency [14] | Potency [15] | Potency [16]

CCSC(=O)N1CCCCCC1
inactive: Potency [1] | Potency [2] | Potency [3] | Potency [4] | Potency [5] | Potency [6] | outcome [7] | Potency [10] | outcome [11] | Potency [12] | outcome [13] | Potency [14] | Potency [15] | Potency [16]
